NS1 inh: influenza NS1 inhibition. Potency, µM (top dose mostly 46.1 µM). 270,000 compounds, 0.4% hits. AID 2326; note: actives are rising curves; nearly all actives have a fitted effect of over 50% in size
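Compounds were scored for reversing the slow growth caused by influenza A NS1 in S. cerevisiae, measured by optical density at 600 nm. Assay medium contained 2% galactose at pH 6.0; NS1-free yeast of the same strain were the positive control.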
SARS PLP yeast: inhibitors of SARS-CoV papain-like protease in yeast; S. cerevisiae expressing SARS-CoV PLpro, growth rescue; AID 485353; 330,000 compounds, 0.19% hits; Potency, µM (highest dose often 32.9 µM), hits mostly activators; note: nearly all actives have a fitted effect of over 55% in size
Cycloheximide cs: affects cycloheximide protein synthesis inhibition readout, counter-screen | cell reporter, cycloheximide protein synthesis inhibition counterscreen | max response, % | 300,000 compounds, 12% hits | AID 2314; in the data active = max response mostly above about 13%, no sharp cut-off; inactive = mostly below about 14%; note: read at 38.3 µM for the half of the compounds with a filed dose
Shiga inhibitor: blocks Shiga toxin action in Vero cells; Vero cells, Shiga toxin protein synthesis inhibition reporter; inhibition, % at 38.7 µM; 290,000 compounds, 9.2% hits; AID 2315; in the data active = inhibition mostly above about 28%, no sharp cut-off; inactive = mostly below about 43%
Hits are given with their value; - = inactive; ? = inconclusive; . = not tested or not shown; [ ] = another dose, or the depositor's remark. The list is not random: actives were taken first. Their share in the collection is about 12%. Unless noted, calls come from the whole dose curve.

SMILES	NS1 inh	SARS PLP yeast	Cycloheximide cs	Shiga inhibitor
CCc1cc2cc(C(=O)Nc3ccc(C)cc3)sc2s1	-[9.22 µM]	-	-	-
COc1ccc(NC(=O)COC(=O)Cc2c(F)cccc2Cl)cc1OC	-	-	21	-
O=C(c1ccc(F)cc1)c1ccc(-c2ccc(F)cc2)nc1	-	-	14	-
COCCN=c1scc(-c2ccccc2)n1/N=C/c1c[nH]c2ccccc12	-	-	16.7	-
COc1ccccc1OCCSc1nnnn1-c1ccc(C)cc1	-	-	-	-
COc1ccc(/C=C2\N=C3CCCCCN3C2=O)cc1OC	-	-	-	-
COC(=O)c1sccc1NC(=O)Nc1ccc(C)cc1C	-	-	-	-
COc1ccccc1NC(C)=[N+](C)CCNS(=O)(=O)c1ccc(Cl)cc1	-	-	-	-
COc1ccc(/C(C)=N/Nc2nncc3ccccc23)cc1	-	-	27	63
COC(CSc1nc(N)c2c3c(sc2n1)CN(C)CC3)OC	-	-	30.7	-
CCCCn1c(N)c(N(CC(C)C)C(=O)CCCc2nc3ccccc3c(=O)[nH]2)c(=O)[nH]c1=O	.	-	.	.
CC(C)c1ccc(NC(=O)c2n[nH]c(=O)c3ccccc23)cc1	.	-	45.1	44.4
CS(=O)(=O)c1ccc2nc(NC(=O)C3CC(=O)N(c4ccc(F)cc4)C3)sc2c1 (stereo not drawn)	-	-	-	-
COc1cccc(C(=O)Nc2ccc3c(c2)n(C)c(=O)n3C)c1	-	-	-	-
COc1ccc(OC)c(S(=O)(=O)NC(C)c2cnn(-c3ccccn3)c2C)c1 (stereo not drawn)	-	-	-	-
CC(C)n1nnnc1SCC(=O)c1c(N)n(C2CC2)c(=O)[nH]c1=O	.	-	.	.
COc1ccc(CC(=O)n2[nH]c(=O)ccc2=O)cc1OC	-	-	-	41.0
Cc1ccc(NC(=O)C(=O)NCC2OCCc3ccccc32)cc1 (stereo not drawn)	-	-	-	-
Cc1[nH]c2ccccc2c1Cc1nnc(SCCC#N)o1	-	-	-	-
CN(C)c1ccc(-c2nnc(-c3cccs3)o2)cc1	.	-	-	-
COC(=O)c1ccc(-c2ccc(F)cc2)nc1C	-	-	112	73
COc1cccc(NC(=O)c2ccc3c(c2)CCN3S(C)(=O)=O)c1	-	-	17	50
Cc1ccc(N=C2NC(=O)/C(=C/C=C/c3ccco3)S2)cc1	-	-	-	-
COCCN(C)C(=O)CCc1nnc(Cc2ccc(-c3ccccc3)cc2)o1	-	-	-	-
O=C(CCCC(=O)N1CCN(c2ccccc2F)CC1)c1ccccc1	-	-	35.9	59.0
SMILES	NS1 inh	SARS PLP yeast	Cycloheximide cs	Shiga inhibitor
Cc1nnc(SCC(=O)N2CCCCC2)s1	-	-	18	34
O=S(=O)(c1ccc(N2CCCC2)cc1)C(F)(F)F	-	-	28.1	71.8
COc1ccc(/C=N/NC(=O)Cn2c(Cc3ccc(OC)c(OC)c3)nc3ccccc32)cc1	-	-	-	-
Cc1ccc(C(=O)CSc2nnc(N)s2)c(C)c1	-	-	38	78
CCN1CCN(c2ccc(NC(=O)C(C)C)cc2Cl)CC1	-	-	-	-
CSc1nsc(/C=C/Nc2ccc(C)cc2)c1C#N	?	.	-	-
CSC1=NCCN1C(=O)Cc1ccc(-c2ccccc2)cc1	.	-	-	41.8
CN(C)C(=O)CSc1nnc(C23CC4CC(CC(C4)C2)C3)o1	-	-	15.2	-
O=c1/c(=C/c2ccc(O)c([N+](=O)[O-])c2)sc2nc3ccccc3n12	.	-	32.5	94.3
CCC(=O)Nc1cc(C)c(OC)c(C)c1	-	-	-	-
CCC(C)(C(=O)NC1CCCCC1)N(CC1CCCO1)C(=O)Cc1cccs1 (stereo not drawn)	.	-	-	-
CN1CCSc2ccc(C(=O)NCc3cccc(F)c3)cc21	-	-	13	-
NC(=S)N/N=C/c1coc2c(ccc3ccccc32)c1=O	-	-	23.9	-
CSC1=NSC2=NC(=O)/C(=C\c3coc4ccccc4c3=O)C(=N)N12	-	-	-	-
O=C(O)c1ccc(CSc2nnc(Cc3ccccc3)o2)cc1	-	-	-	-
CCOc1cc(-c2nc3ccccc3s2)ccc1O	-	-	56	65
COC(=O)c1cn(NC(=O)c2cccc(OC)c2)c(=O)c2ccccc12	-	-	-	-
CCOC(=O)/C=C/C(=O)Nc1nccs1	-	-	15	-
COc1ccc(NC(=O)CN(C)Cc2c(F)cccc2Cl)cc1S(=O)(=O)N1CCCCC1	.	-	-	-
CCOc1ccccc1OCCCC(=O)Nc1sccc1C(N)=O	-	-	-	-
O=C(c1cc(-c2ccc(O)cc2)on1)N1CCN(c2ccccc2)CC1	-	-	-	-
CCN(CC)C(=O)c1ccc(NC(=O)c2cccc(C(F)(F)F)c2)cc1	.	-	-	-
CCOc1ncccc1C(=O)Nc1nc(C(C)(C)C)cs1	.	-	-	-
O=C1CSC(c2cccc([N+](=O)[O-])c2)N1CCc1ccccc1 (stereo not drawn)	-	?	-	-
CN(Cc1nccn1C)C(=O)c1cc(COc2cccc(C(F)(F)F)c2)on1	-	-	37	42
SMILES	NS1 inh	SARS PLP yeast	Cycloheximide cs	Shiga inhibitor
Cc1cc(O)ccc1NS(=O)(=O)c1ccc2c3c(cccc13)C(=O)N2	-	-	-	-
O=C(Nc1cccc(Cl)c1)Nc1ccccc1C(=O)NCc1ccco1	-	-	32	55
NC(=O)CSc1ncc(-c2ccc([N+](=O)[O-])cc2)[nH]1	.	-	-	-
COc1cc(/C=N/NC(=O)c2cccc(NC(=O)c3ccccc3)c2)ccc1O	-	-	-	33
CCOC(=O)N/N=C\c1cccc(OC)c1OC/C=C/c1ccccc1	-	-	-	34
COC(=O)CSc1nccc(C)n1	-	-	-	-
Cc1cc(C(=O)N/N=C/c2cccc(Cl)c2Cl)no1	-	-	38	76
Cc1ccc(C(=O)N2N=C(c3ccccc3O)CC2c2ccccc2)cc1 (stereo not drawn)	-	-	-	-
O=C(Nc1ccc(Cl)cn1)c1cccc(S(=O)(=O)N2CCCC2)c1	-	-	14	41
CCN1CCN(C(=S)NC(=O)/C=C/c2cccs2)CC1	.	-	-	-
O=C(Cc1ccccc1)N/N=C/c1ccc(OCC(=O)Nc2ccccc2)cc1	-	-	-	-
Cc1cc(C)c(NC(=O)COC(=O)c2c(C)noc2C)c(Cl)c1	.	-	.	.
O=C1c2ccccc2C(=O)N1CN(C(=O)COc1ccccc1)c1ccc(F)cc1	-	-	-	-
Cc1cc(C(=O)N/N=C/c2c(C)[nH]c3ccccc23)n[nH]1	-	-	-	-
Cc1ccc(CNC(=O)CC(C)S(=O)(=O)c2ccc3c(c2)NC(=O)C(C)S3)cc1 (stereo not drawn)	-	-	-	-

Bioassay records (PubChem BioAssay)
